From PubChem BioAssay
Only some compounds are listed: those with a hit (about 7.9% of all), similar ones and a draw of the others.
Marburg entry inh = inhibitors of Marburg virus binding or cell entry | AID 540276 | Marburg virus pseudotyped entry inhibition, cell reporter | 300,000 compounds, 1.8% hits | Potency, µM (doses to about 37.8 µM), usual class: inhibitors; calls by dose curve; tested in HEK293 cells
HCMV antiviral = inhibitors of human cytomegalovirus | HFF cells, HCMV-luciferase reporter, 72 h; stronger effect = lower value | activity change, negative = inhibition, % at 57.5 µM | 410,000 compounds, 4.5% hits; in the data active = activity change below about -60%; inconclusive = no clear call, values can overlap the other calls; inactive = above about -39%
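Two compound doses tested in HFFs infected with HCMV-luciferase, MOI 1 PFU/cell, 72 h at 37C. Lysate luminescence read with OneGlo; data normalized against buffer-only and 10uM Salinomycin inhibitor controls.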
HCV inh = inhibitors of hepatitis C virus infection; Huh7.5.1 HCVcc-Cre infection, luciferase reporter, 44 h; 340,000 compounds, 3.4% hits; AID 651820; Potency, µM (doses to about 41.8 µM), most hits filed as inhibitors; active = well fitted inhibition curve with a large enough effect; inconclusive = small, poorly fitted or top-dose-only effect, or another doubt; inactive = no such curve, though single readings can be large or run the other way
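Infectious HCV cell culture screen: compound-treated cells (1,000/well, pre-plated 4 h) are infected with HCVcc-Cre at roughly 0.5 moi and grown 44 h. Infection is quantified by luciferase signal after 15 min substrate incubation at room temperature.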
Lassa entry inh = blocks Lassa virus binding to or entry into cells; Potency, µM (doses to about 37.9 µM), hits mostly inhibitors; 300,000 compounds, 1.2% hits; Lassa virus pseudotype entry inhibition, cell reporter; AID 540256; calls by dose curve; tested in HEK293 cells; also: nearly all actives have a fitted effect of over 50% in size
FMDV antiviral = foot and mouth disease virus antiviral activity; FMDV antiviral cell-based qHTS; Potency, µM (highest dose often 57.9 µM), most hits filed as inhibitors; 410,000 compounds, 1.2% hits; AID 1159524; calls by dose curve; tested in HEK293T cells; also: read-out not given here; nearly all actives have a fitted effect of over 45% in size
Hits are given with their value; – = inactive; ? = inconclusive; · = no result shown; ! = not active in a repeat.

SMILES | Marburg entry inh | HCMV antiviral | HCV inh | Lassa entry inh | FMDV antiviral
COc1ccccc1C(=O)CN1C(=O)NC2(CCCCCC2)C1=O | – | – | – | – | –
COc1cccc(C2=C(C(C)=O)Sc3nncn3N2C(C)=O)c1 | · | ? | · | ? | –
CCOC(=O)/C(C#N)=C\c1c(OCC)n(CC)c2ccccc12 | ? | -69 | ? | ? | ?
Cc1ccc(C(=O)N(CCCN(C)C)c2nc3ccc(Cl)cc3s2)cc1C | 8.9µM | – | ? | ? | ?
CCN(CC)c1ccc2cc(-c3nc4ccccc4n3C)c(=O)oc2c1 | – | -78.9 | ? | – | –
CCCCn1c(=O)[nH]c(=O)c2c1nc(-c1ccc(OC)c(Br)c1)n2CC(C)C | ? | – | 10µM | ? | –
Oc1c(Cl)cccc1C=Nc1cc(C(F)(F)F)ccc1N1CCCC1 | – | – | – | – | –
CC(C)c1ccc(CCNC(=O)c2ccc([N+](=O)[O-])cc2)cc1 | ? | – | 11µM | ? | –
COC(=O)C1=C(C)N(Cc2ccccc2)C(=NCC2CC2)NC1c1ccccc1 (stereo not drawn) | – | · | · | · | ·
Cc1cccc(NC(=O)Cn2c(=O)n(Cc3ccccc3)c(=O)c3sc4ccccc4c32)c1 | – | – | · | – | –
CCN1CCc2nc(N)oc2CC1 | ? | -70 | – | – | –
COc1cc(-c2nc3cnccn3c2Nc2ccc(C)cc2)ccc1O | – | – | ? | ? | –
Cc1cccc(C)c1NC(=O)C1CCN(S(C)(=O)=O)CC1 | – | – | – | – | –
CCCCC(=O)Nc1cccc(NC(=O)c2cccc(Br)c2)c1 | · | – | 11µM | · | –
CCOC(=O)c1cnc(-n2nc(C)cc2C)nc1NC1CCCC1 | 11µM | -108 | 1.1µM | ? | ?
COC(=O)c1cc(CNC(=O)c2cnsn2)cc(NC(=O)c2ccccc2OC)c1 | · | · | · | · | –
O=C(CSc1nc2c(c(=O)[nH]1)CCCC2)Nc1ccc(Br)cc1 | – | – | · | – | –
Cc1cc2nc3c(c(C(F)(F)F)n2n1)CCCC3 | – | – | – | ? | –
O=C(CSC1=NS(=O)(=O)c2cc(Cl)ccc2N1)c1ccc(Cl)cc1 | – | – | – | ? | –
Oc1c(Cl)cc(Cl)cc1C=Nc1cc(C(F)(F)F)ccc1N1CCc2ccccc2C1 | · | -100 | ? | · | –
Cc1cccc(NC(=O)CSCC(=O)N(CCC(C)C)c2c(N)n(Cc3ccccc3)c(=O)[nH]c2=O)c1 | ? | – | ? | 10µM | –
O=C(NC(=O)c1ccccc1)Nc1ccccc1 | 2.8µM | – | – | ? | –
CCCc1cc2c(=O)c(-c3cscn3)c(C(=O)OCC)oc2cc1O | – | – | – | – | –
COc1ccc(-c2cc(C(=O)N/N=C(\C)c3cccnc3)c3ccccc3n2)c(OC)c1 | – | – | – | – | –
CNc1nc(-c2ccc3c(c2)CCN3C(=O)c2ccccc2F)cs1 | · | – | 11µM | · | –
SMILES | Marburg entry inh | HCMV antiviral | HCV inh | Lassa entry inh | FMDV antiviral
C=CCN(CC=C)C(=O)c1cc2ccccc2c(=O)o1 | – | -63 | – | – | –
Cc1c(-c2ccccc2)c(-c2ccc(OCCN(C)C)cc2)n2ccccc12 | ? | -74 | ? | ? | –
O=C(/C=C/Nc1ccc(F)cc1Br)c1ccccc1 | ? | ? | – | 2µM | 2.82µM
CCOc1ccc(-n2cc(-c3ccccc3)c3c(NCCc4ccccc4)ncnc32)cc1 | · | – | · | – | –
NS(=O)(=O)c1ccc(NC(=S)Nc2ccc(S(=O)(=O)N3CCCC3)cc2)cc1 | – | – | – | – | –
COc1ccc(/C=C/C(=O)Nc2ccc3nc(N4CCCCC4)cc(C)c3c2)cc1OC | ? | – | · | – | ?
Cn1cnnc1Sc1cc(N2CCN(S(=O)(=O)c3ccccc3)CC2)ccc1[N+](=O)[O-] | – | – | ? | – | –
COc1ccc2nc(NC(=O)c3ccc(S(=O)(=O)N4CCCC(C)C4)cc3)sc2c1 (stereo not drawn) | · | – | · | – | –
CC1CCCN(CCCNC(=O)c2ccc3c(c2)N(Cc2ccccc2F)C(=O)c2ccccc2S3(=O)=O)C1 (stereo not drawn) | ? | -70! | 10µM | – | –
O=C(CNC(=O)c1ccccc1F)OCC(=O)N1CCCCC1 | – | -62 | – | – | –
CC1(C)CC(=O)C2=C(C1)O[C@@]1(CCCCN3C(=O)c4ccccc4C3=O)Cc3c(ccc4ccccc34)[C@H]2O1 | – | · | · | · | ·
CCC(C)NC(=O)c1ccc2c(c1)N(Cc1cccc(Cl)c1)C(=O)c1ccccc1S2=O (stereo not drawn) | · | – | · | ? | –
O=C1C(Cl)=C(NCc2cccnc2)C(=O)c2ccccc21 | ? | – | 12.6µM | ? | ?
COc1cc(C(=O)Nn2c(C)nc3ccccc3c2=O)cc(OC)c1OC | – | – | – | – | –
Cc1ccc(C(=O)N[C@H](C(=O)Nc2cccc(S(=O)(=O)N3CCOCC3)c2)C(C)C)cc1 | · | – | · | · | –
Cc1ccc(-c2noc(C(C)NC(=O)c3ccco3)n2)cc1 (stereo not drawn) | – | – | · | – | –
NCCS | 11.2µM! | – | 0.562µM | – | –
COc1ccccc1NC(=O)CN1CCCCCC1 | – | – | – | – | –
NC(=O)CC(NC(=O)Cc1cccc2ccccc12)c1ccc(NCCOc2ccccc2)c([N+](=O)[O-])c1 (stereo not drawn) | · | -68.5 | – | · | –
CC(=O)c1cccc([N+](=O)[O-])c1 | · | – | ? | · | –
COc1cc(C2NC(=O)N(C)C3=C2C(=O)N(c2ccccc2)C3)ccc1O (stereo not drawn) | – | -97 | · | – | –
CCOC(=O)C1(C)CCCN(C(=O)c2cccs2)C1 (stereo not drawn) | · | – | · | · | –
Cc1nc(-c2ccccn2)nc(N2CCOCC2)c1Cl | – | – | – | ? | –
Cc1cccc(NC(=S)NCCc2ccccc2)n1 | ? | -72 | – | ? | –
O=C1/C(=C/c2ccc(Cl)cc2)SC(=S)N1CCC(=O)N1CCCCC1CCO (stereo not drawn) | · | -86 | ? | · | –
SMILES | Marburg entry inh | HCMV antiviral | HCV inh | Lassa entry inh | FMDV antiviral
c1ccc2c(c1)-c1nc3ccccc3cc1C2N1CCCCC1 (stereo not drawn) | · | -102 | · | · | –
CC(C)n1c(-c2ccc(C(C)(C)C)cc2)n[nH]c1=S | – | -72.1 | ? | – | ?
O=C1/C(=C/c2cccs2)SC(=S)N1CC(=O)N1CCCCC1CCO (stereo not drawn) | · | -83 | – | · | –
CCCc1nc(SCC(=O)c2ccccc2)c2c(=O)n(C)c(=O)n(C)c2n1 | · | ? | 11µM | · | ?
Clc1cccc(Cl)c1CSc1nnc([C@@H]2CCCN2)o1 | – | – | – | – | –
Cc1ccc(C2=CN(Cc3ccccc3)CCC2=O)cc1 | · | – | ? | · | –
Cc1cc(-n2c(SCc3ccccc3F)nc3n[nH]c(C)c3c2=N)ccc1Cl | ? | – | 10µM | ? | ?
O[N+]1=CC=CCC1=S.On1ccccc1=S.[Zn] | · | · | · | · | 8.9µM
Cc1ccc(Cc2nc(-c3ccncc3)no2)cc1 | – | – | – | – | –
CCCn1c(C(O)c2ccc(OC)c(OC)c2)nc2ccccc21 (stereo not drawn) | · | -69 | ? | · | ?
COc1ccc([C@]23Cc4cc(OC)c(OC)cc4[C@H](O2)C2=C(CC4(CCCCC4)OC2=O)O3)cc1 | – | · | · | · | ·
O=c1[nH]cn[nH]1 | · | – | 0.562µM | · | –
COc1ccc(CN2CCNCC2)c(OC)c1OC | · | ? | ? | · | –
CC(C)(C)n1nnnc1C(c1cccs1)N(Cc1cccnc1)Cc1ccco1 (stereo not drawn) | ? | – | – | ? | –
